# From PubChem BioAssay
# Assay: probe aNOTCH3 binding on compound microarray – biochemical, small-molecule microarray, 635/667 nm fluorescence, primary screen (AID 1120);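 note: probe is a biotin-tagged antibody raised against NOTCH3 rather than NOTCH3 protein; score merges spot fluorescence near 667 nm with spot signal to noise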
# Conditions: higher = more signal
row,Compound,composite z-score
1,COC(=O)[C@@]1(Cc2ccc(OC)cc2)[C@H]2c3cc(C(=O)N4CCCC4)n(Cc4ccsc4Br)c3C[C@H]2CN1C(=O)c1ccccc1,0.527
2,CCOC(=O)C[C@H]1[C@H](OC(=O)Cc2ccc3c(c2)OCO3)[C@@H](NC(=O)c2ccc(-c3ccccc3)cc2)c2cc(OCCCO)ccc2N1C(=O)c1ccc2ccccc2n1,-0.112
3,COC(=O)[C@@]1(Cc2ccc(F)cc2)[C@H]2c3cc(C(=O)N(C)C)n(CC4CC4)c3C[C@H]2CN1C(=O)c1ccccc1,1.65
4,CCCCC(=C=CC[C@@H](O)c1ccccc1OCCO)CCO,-0.0321
5,COc1ccc([Si](C)(C)[C@@H]2[C@@H](CCO)O[C@]3(C(=O)N(Cc4ccc(N5C(=O)COc6ccccc65)cc4)c4ccccc43)[C@H]2C)cc1,0.305
6,CC1CC/C=C\[C@H]2OC34C=CCN(Cn5nnc6ccccc65)C(=O)[C@H]3N(C(CO)C(C)C)C(=O)[C@@H]4C2C(=O)O1 (some centres undefined),-0.0647
7,CCCCN1CC=CC23O[C@@H]4/C=C\CCC(C)OC(=O)C4[C@H]2C(=O)N(CCCCCO)[C@@H]3C1=O (some centres undefined),-0.422
8,O=C1C[C@]2(c3ccc([N+](=O)[O-])cc3)C(=O)N(CCN3CCOCC3)c3cc(CO)ccc3[C@H]2N1C1CCCCC1,-0.221
9,O=C(O)[C@@]1(CCS(=O)(=O)c2ccccc2)COC(c2ccc(OCCCO)cc2)=N1,-0.15
10,COc1ccc(C(O)C2C=CC3C(=O)N(c4ccccc4)C(=O)C3N2Nc2ccc(C(C)C)cc2)cc1OCc1ccccc1 (centres undefined),0.307
11,CC(C)C(=C=CC[C@@H](O)c1ccccc1OCCO)CCO,-0.0311
12,CN(C)C(=O)[C@]1(Cc2ccccc2CN=[N+]=[N-])N=C(c2ccc(OCCCO)cc2)O[C@@H]1c1ccccc1CN=[N+]=[N-],0.442
13,COc1ccc(C(=O)Nc2cccc(CN3C(=O)[C@]4(O[C@H](CCO)[C@@H]([Si](C)(C)c5ccc(OC)cc5)[C@@H]4C)c4ccccc43)c2)cc1,0.0297
14,CCCCCC1=C2CNC(CCC)(C(=O)OC)C=C2C(C)C1=O (centres undefined),0.227
15,CCOC(=O)C[C@H]1[C@H](OC(=O)c2cc3ccccc3oc2=O)[C@@H](NC(=O)Cc2ccc(OC)cc2)c2cc(OCCCO)ccc2N1C(=O)c1ccccc1,-0.0324
16,COc1ccc([C@H]2C[C@H]3C(Br)=C[C@@H]2C(=O)[C@]32CO2)cc1,-0.176
17,CCOC(=O)C1=CCC(c2ccccc2)N(S(=O)(=O)CC[Si](C)(C)C)C1 (centres undefined),-0.392
18,O=C1NCC(=O)N2[C@@H]1C[C@@H](C(=O)O)[C@H]2c1cccc(OCCO)c1,2.12
19,COCCOC(=O)N1C(=O)[C@@]2(c3cc(C#CC4=CCCCC4)ccc31)[C@H](C(=O)N1CCc3cc(OC)c(OC)cc3C1)[C@H]1C(=O)O[C@H](c3ccccc3)[C@H](c3ccccc3)N1[C@@H]2c1ccc(OCCO)cc1,0.0836
20,O=C(NCC(F)(F)F)[C@@H]1c2ccccc2C(=O)N(C2CCCCC2)[C@H]1c1ccc(CO)cc1,-0.0313
21,CC(C)OC(=O)C=C1C[C@@H](c2ccccc2C(F)(F)F)O[C@@H](c2ccccc2C(F)(F)F)O1,-0.0044
22,COc1ccc([Si](C)(C)[C@H]2[C@H](CC(=O)N3Cc4ccccc4C[C@H]3CO)O[C@@]3(C(=O)N(Cc4ccc(N5CCC5=O)cc4)c4ccccc43)[C@@H]2C)cc1,-0.0014
23,C=CCC(OC(C)=O)[C@@H]1[C@@H](N(Cc2cccc3ccccc23)C(=O)c2ccc(-c3ccccc3)cc2)c2cc(OCCCO)ccc2N1C(=O)Cc1ccc(OC)cc1 (some centres undefined),-0.0232
24,COc1ccc(CCNC(=O)[C@@H]2c3ccccc3C(=O)N(C3Cc4ccccc4C3)[C@H]2c2ccc(CO)cc2)cc1,-0.0725
25,C=CCNC(=O)[C@H]1[C@@H]2C(=O)O[C@@H](c3ccccc3)[C@@H](c3ccccc3)N2[C@@H](c2ccc(O)cc2)[C@]12C(=O)N(C(=O)OCCOC)c1ccc(C#CCNC(N)=O)cc12,0.0955
26,C=CCC(OC(C)=O)[C@@H]1[C@@H](N(Cc2ccc(-c3cccc(C(F)(F)F)c3)o2)C(=O)Cc2ccc(F)cc2)c2cc(OCCCO)ccc2N1C(=O)Cc1ccc(OC)cc1 (some centres undefined),-0.0918
27,Cc1ccc(S[C@]2(C(=O)NCC(F)(F)F)CC(=O)N(C(C)C)[C@@H]2c2ccc(CO)cc2I)cc1,-0.276
28,O=C1NC(=O)C2C1C=CC(C(O)c1ccccc1)N2Nc1ccc(Cl)cc1Cl (centres undefined),0.405
29,COc1ccc([Si](C)(C)[C@H]2[C@H](CCO)O[C@@]3(C(=O)N(C)c4c(Br)cc(C)cc43)[C@@H]2C)cc1,-0.0596
